Inconclusive results are not listed. Calls of active or inactive are those of the source. Unless noted, calls come from the whole dose curve; as a rule, active = well fitted curve in the direction sought with a large enough effect in the repeat runs; inconclusive = weak or mixed curves; inactive = no such curve, though single readings can be large; an effect the other way counts as inactive or inconclusive.
Legend:
[1] = qHTS assay to identify small molecule antagonists of the vitamin D receptor (VDR) signaling pathway - cell viability counter screen (AID 743225); note: nearly all actives have a fitted effect of over 50% in size
Summary of the method: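 Compounds were pinned onto VDR-bla HEK 293T cells together with 1-alpha,25-dihydroxyvitamin D3 at 3 nM final. After 16 h at 37C and 5% CO2 plus the reporter readout, cell viability was measured by CellTiter-Glo luminescence (30 min, room temperature).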

[2] = qHTS assay to identify small molecule agonists of the NFkB signaling pathway (AID 1159509; active = well fitted curve in the direction sought with a large enough effect in the signal ratio in the repeat runs, not every such curve was filed as active; the % refers to the signal ratio; note: series mostly up to about 61 µM)
Summary of the method: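 NFkB-bla ME-180 cells with a beta-lactamase reporter under an NF-kB response element were plated overnight, treated with compounds in DMSO for 5 hr at 37 C, then loaded with FRET substrate for 1.5 hr at room temperature.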

[3] = qHTS assay to identify small molecule agonists of the NFkB signaling pathway - cell viability counter screen (AID 1159515; calls by dose curve; note: series mostly up to about 61 µM; nearly all actives have a fitted effect of over 55% in size)
Summary of the method: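 Luminescence from CellTiter-Glo (30 min, room temperature) gives viability, measured in the same wells as the beta-lactamase reporter read. Cells were NFkB-bla ME-180, 2,000 per well, treated 5 hr with compounds.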

[4] = qHTS assay to identify small molecule agonists of the endoplasmic reticulum stress response signaling pathway (AID 1159516; active = well fitted activation curve with a large enough effect in the signal ratio in the repeat runs, not every such curve was filed as active; the % refers to the signal ratio)
Summary of the method: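 Read-out is beta-lactamase cleavage of a FRET substrate (405 nm excitation; 460 and 530 nm emissions) in ESRE-bla HeLa cells after a 5 hr compound exposure at 37 C. Substrate incubation ran 2 hr at room temperature.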

[5] = qHTS assay to identify small molecule antagonists of the retinoid-related orphan receptor gamma (ROR-gamma) signaling pathway - cell viability counter screen (AID 1159520); note: nearly all actives have a fitted effect of over 50% in size
Summary of the method: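 Cytotoxicity was read from cellular ATP (CellTiter-Glo luminescence) after 16 hr at 37 C with 1 uM doxycycline induction. The inducer was added 2 hr after compound transfer to Tet-on ROR gamma CHO cells.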

[6] = target: Nuclear receptor ROR-gamma (Homo sapiens) (UniProt P51449); assay: qHTS assay to identify small molecule antagonists of the retinoid-related orphan receptor gamma (ROR-gamma) signaling pathway (AID 1159521;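 note: CHO cells with doxycycline inducible ROR-gamma driving an RORE luciferase reporter; top concentration of the series differs between compounds; nearly all actives have a fitted effect of over 50% in size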)
Summary of the method: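 Test compounds were applied to Tet-on RORγ CHO cells 2 h ahead of doxycycline hyclate (1 uM final). Luciferase reporter activity was quantified by luminescence after 16 h at 37 C and 5% CO2.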

[7] = qHTS assay to identify small molecule agonists of the AP-1 signaling pathway - cell viability counter screen (AID 1159525; calls by dose curve; note: nearly all actives have a fitted effect of over 55% in size)
Summary of the method: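 Luminescent ATP readout (Cell Titer Glo, 30 min RT), normalised to DMSO and tetra n-octyl ammonium bromide controls. Cells were ME-180 AP-1-bla in 0.5% dialyzed FBS Opti-MEM, with a 5 h, 37 °C compound exposure.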

[8] = qHTS assay to identify small molecule agonists of the AP-1 signaling pathway (AID 1159526; calls by dose curve)
[9] = target: Retinoic acid receptor RXR-alpha (Homo sapiens) (UniProt P19793); assay: qHTS assay to identify small molecule agonists of the RXR signaling pathway (AID 1159527; calls by dose curve; note: nearly all actives have a fitted effect of over 35% in size)
Summary of the method: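 Using 9-cis retinoic acid as the reference agonist, chemicals were tested in HEK 293T cells […] for 16 hr; substrate loading lasted 2 hr at room temperature.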

[10] = qHTS assay to identify small molecule agonists of the RXR signaling pathway - cell viability counter screen (AID 1159529); note: series mostly up to about 77 µM; nearly all actives have a fitted effect of over 50% in size
Summary of the method: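 Compounds dissolved in DMSO were pinned onto HEK 293T cells carrying a beta-lactamase reporter under RXR-alpha control and incubated 16 hr. Cytotoxicity was then quantified by CellTiter-Glo luminescence.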

[11] = qHTS assay to identify small molecule antagonists of the retinoid acid receptor (RAR) signaling pathway - cell viability counter screen (AID 1159551); note: nearly all actives have a fitted effect of over 35% in size
Summary of the method: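 Luminescent ATP quantitation (CellTiter-Glo) gave cell viability in C3RL4 cells exposed to test chemicals for 6 h at 37 C alongside 1 uM final retinol.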

[12] = qHTS assay to identify small molecule antagonists of the retinoic acid receptor (RAR) signaling pathway (AID 1159552; note: nearly all actives have a fitted effect of over 50% in size)
Summary of the method: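 Test chemicals and DMSO controls were pin-transferred onto C3RL4 cells a day after seeding; retinol (1 uM final) followed at once. Luminescent reporter output was quantified after 6 hr of co-incubation and 30 min with detection reagent.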

[13] = qHTS assay to identify small molecule agonists of the retinoic acid receptor (RAR) signaling pathway (AID 1159553)
Summary of the method: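 Luminescence from a RARE-driven luciferase reporter in C3RL4 cells served as the read-out, measured after 30 min with detection reagent at room temperature. Compounds in DMSO were applied for 6 hr at 37 C following overnight seeding.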

[14] = qHTS assay to identify small molecule antagonists of the estrogen related receptor (ERR) signaling pathway - cell viability counter screen (AID 1224818);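 note: series mostly up to about 46 µM; viability measured after 17.5 h of compound exposure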
Summary of the method: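 Multiplexed counter screen to separate cytotoxic compounds from true ERR modulators. ERR cells received DMSO-dissolved compounds after a 6 h pre-incubation, were exposed 17.5 h at 37 C, then assayed with CellTiter-Fluor fluorescence.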

[15] = qHTS assay to identify small molecule agonists of the estrogen related receptor (ERR) signaling pathway (AID 1224820)
Summary of the method: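 ERR reporter cells (NTP line) plated 2,000/well, incubated 6 h at 37 C/5% CO2, then pinned with compounds in DMSO and held 18 h at 37 C. One-Glo added; luminescence read after 30 min at room temperature.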

[16] = system: estrogen-related receptor alpha (ERRalpha) with PGC-1alpha coactivator, human; assay: qHTS assay to identify small molecule antagonists of the estrogen related receptor signaling pathway with the pleiotropic PPARgamma coactivator (PGC) (AID 1224821; calls by dose curve)
Summary of the method: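 Cells engineered for PGC/ERR signalling (line from NTP) were plated 6 h at 37 C/5% CO2, then exposed to DMSO-dissolved compound for 18 h at 37 C. Luciferase activity was read by One-Glo luminescence after 30 min at room temperature.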

[17] = qHTS assay to identify small molecule antagonists of the estrogen related receptor signaling pathway with the pleiotropic PPARgamma coactivator (PGC) cell viability counter screen (AID 1224822;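 note: series mostly up to about 46 µM; viability read after 17.5 h compound exposure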)
Summary of the method: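 Cells: PGC/ERR, 2,000/well, 1536-well format. Pre-incubation 6 h, 37 C/5% CO2. Compound exposure 17.5 h, 37 C. Detection: CellTiter-Fluor, 30 min, fluorescence.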

[18] = qHTS assay to identify small molecule agonists of the estrogen related receptor signaling pathway with the pleiotropic PPARgamma coactivator (PGC) (AID 1224823)
Summary of the method: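 PGC/ERR reporter cells were seeded, rested 6 h at 37 C/5% CO2, then exposed to compounds in DMSO by pin transfer for 18 h at 37 C. Luciferase activity was read as luminescence after One-Glo reagent and 30 min at room temperature.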

[19] = qHTS assay to identify small molecule antagonists of the estrogen related receptor (ERR) signaling pathway (AID 1224819)
Summary of the method: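 Seed ERR cells 2,000/well; rest 6 h at 37 C/5% CO2; pin compounds in DMSO; incubate 18 h at 37 C; add One-Glo; wait 30 min at room temperature; measure luminescence.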

Measured: Potency

Sequence of Retinoic acid receptor RXR-alpha (Homo sapiens) (P19793 whole entry, looked up): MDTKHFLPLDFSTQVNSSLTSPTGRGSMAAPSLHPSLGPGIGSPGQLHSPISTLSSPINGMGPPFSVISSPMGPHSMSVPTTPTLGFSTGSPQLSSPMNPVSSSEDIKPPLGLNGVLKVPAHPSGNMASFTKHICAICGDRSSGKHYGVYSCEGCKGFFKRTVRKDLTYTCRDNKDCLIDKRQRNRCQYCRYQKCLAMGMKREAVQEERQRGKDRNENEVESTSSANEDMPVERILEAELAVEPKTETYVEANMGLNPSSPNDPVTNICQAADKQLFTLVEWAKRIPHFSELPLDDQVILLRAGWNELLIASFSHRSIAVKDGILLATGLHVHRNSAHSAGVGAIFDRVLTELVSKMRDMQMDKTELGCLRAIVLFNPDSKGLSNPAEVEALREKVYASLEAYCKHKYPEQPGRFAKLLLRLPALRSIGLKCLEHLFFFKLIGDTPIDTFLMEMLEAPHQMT

C=CCc1cc(OC)c2c(c1)OCO2
not listed: [14] | [15] | [16] | [17] | [18] | [19]
inactive: all other assays above

C[C@H]1CCCC(=O)CCC/C=C/c2cc(O)cc(O)c2C(=O)O1
inactive: [1] | [2] | [3] | [4] | [5] | [7] | [8] | [9] | [10] | [11]

C=CCCC#N
not listed: [14] | [15] | [16] | [17] | [18] | [19]
inactive: all other assays above

CCCCS(=O)(=O)Cl
not listed: [14] | [15] | [16] | [17] | [18] | [19]
inactive: all other assays above

CCC(CC)(CNC(=O)CCCO)c1cccc(OC)c1
not listed: [14] | [15] | [16] | [17] | [18] | [19]
inactive: all other assays above

CON(C)C(=O)Nc1ccc(Br)cc1
not listed: [6] | [13] | [14] | [15] | [16] | [17] | [18] | [19]
inactive: all other assays above

Cn1c(N)nc2c3cccnc3ccc21
not listed: [13] | [14] | [15] | [16] | [17] | [18] | [19]
inactive: all other assays above

S=C=S
not listed: [14] | [15] | [16] | [17] | [18] | [19]
inactive: all other assays above

Cn1c(CCCC(=O)O)nc2cc(N(CCCl)CCCl)ccc21
not listed: [6] | [19]
inactive: all other assays above

COC(=O)c1ccc(CBr)cc1
not listed: [13] | [14] | [15] | [16] | [17] | [18] | [19]
inactive: all other assays above

CCNc1nc(NCC)nc(SC)n1
not listed: [6] | [14] | [15] | [16] | [17] | [18] | [19]
inactive: all other assays above

O=S1(=O)OCCO1
not listed: [14] | [15] | [16] | [17] | [18] | [19]
inactive: all other assays above

CCC(=O)c1ccc(Cl)cc1
not listed: [14] | [15] | [16] | [17] | [18] | [19]
inactive: all other assays above

C[C@H](CN1CCOCC1)C(C(=O)N1CCCC1)(c1ccccc1)c1ccccc1
not listed: [12] | [14] | [15] | [16] | [17] | [18] | [19]
inactive: all other assays above

CCOc1cc(OP(=S)(OC)OC)nc(CC)n1
not listed: [14] | [15] | [16] | [17] | [18] | [19]
inactive: all other assays above

COC[C@@H](NC(C)=O)C(=O)NCc1ccccc1
not listed: [14] | [15] | [16] | [17] | [18] | [19]
inactive: all other assays above

CC(C)N(Cc1ccccc1)C(=O)C(C)(C)C
not listed: [14] | [15] | [16] | [17] | [18] | [19]
inactive: all other assays above

[P]#[In]
not listed: [6] | [14] | [15] | [16] | [17] | [18] | [19]
inactive: all other assays above

BrCc1ccc(Br)cc1
not listed: [14] | [15] | [16] | [17] | [18] | [19]
inactive: all other assays above

CN(CCO)CCO
not listed: [13] | [14] | [15] | [16] | [17] | [18] | [19]
inactive: all other assays above

Cc1ccc(S(=O)(=O)N[C@@H](CCCCN)C(=O)CCl)cc1
not listed: [12] | [16]
inactive: all other assays above

Source: PubChem BioAssay (Tox21)
